S16 F2sN tox = cytotoxicity in S16 Pmp22-F2sN Schwann cells; S16 Pmp22-F2sN Schwann cells viability, CellTiter-Glo, 24 h; Potency, µM (doses to about 57.5 µM), for inactives: at the highest dose activity change, negative = cytotoxicity, most hits filed as cytotoxic; actives 0.48% (n = 43,000); AID 1508642; note: nearly all actives have a fitted effect of over 65% in size
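Rat S16 Schwann reporter line, 24 h treatment with library compounds delivered at 23 nL per well. Cell viability by CellTiter-Glo luminescence.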
p53null 32C kill = kills p53 null cells at the permissive temperature. H1299-neo p53 null cells, ATP luminescence, 24 h, 32C. Potency, µM (titrated, usually from 46.1 µM), for the others: at the highest dose activity change, negative = cytotoxicity, usual class: cytotoxic. actives 0.62% (n = 55,000). AID 903;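 note: 0% = DMSO only and -100% = full killing by 100 µM tamoxifen; nearly all actives have a fitted effect of over 55% in size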
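Cells lacking p53 (H1299-neo) are plated at 600 per well and allowed to settle overnight at 37C. Test compounds (up to 46 uM) are added and held 24 hours at 32C, then ATP is quantified by luminescence.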
SKOV3 invasion = inhibitors of ovarian cancer cell adhesion and invasion in omental model | SKOV3ip1-GFP adhesion/invasion on 3D omental model, fluorescence | Potency, µM (series often up to 45.8 µM), for the others: at the highest dose activity change, negative = inhibition, actives largely listed as inhibitors | actives 0.1% (n = 46,000);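 note: plate controls were DMSO wells for no effect and tomatine positive control wells for full effect; nearly all actives have a fitted effect of over 65% in size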
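Primary human omental fibroblast/mesothelial 3D culture pre-formed 48 h. SKOV3ip1-GFP cells added with compounds (0.36-46 umol/L), incubated 2 h RT/16 h 37 C, fixed; GFP cells quantified at 488/509 nm.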
p53null 39C tox = kills p53 null cells at the nonpermissive temperature. H1299 p53-null (neo) cells, 39C, ATPlite viability, 24 h. Potency, µM (highest dose often 46.1 µM), without a hit: at the top dose activity, negative = cell killing, most hits filed as cytotoxic. actives 0.97% (n = 55,000). AID 904;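 note: 0% = DMSO only and -100% = full killing by 100 µM tamoxifen; nearly all actives have a fitted effect of over 50% in size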
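H1299 lung cancer cells, p53-null (H1299-neo) or expressing p53 A138V (H1299-p53A138V), were plated overnight at 37C, then exposed to compounds at up to 46 uM for 24 hr at 39C. Viability was read by ATP-based luminescence.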
mTORC1 inh = inhibitors of mTORC1 signaling in Tsc2-/- p53-/- MEF cells; AID 493208; Potency, µM (top dose mostly 38.3 µM), inactives show at the top dose activity change, negative = inhibition, hits mostly inhibitors; Tsc2-/- p53-/- MEF, phospho-rpS6 immunofluorescence/PI, 24 h; actives 0.78% (n = 44,000);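 note: plate controls were DMSO for no effect and rapamycin for full effect; nearly all actives have a fitted effect of over 50% in size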
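Compounds act on Tsc2-/-, p53-/- fibroblasts carrying an empty vector for 24 h before fixation and dual staining for phospho-S6 and DNA (propidium iodide). Values are percentages of cells above a rapamycin-defined pS6/PI threshold.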
PMP22 txn prim = modulators of PMP22 gene transcription in S16 Schwann cells; S16 Pmp22-F2sN Schwann cells (luciferase reporters placed in the Pmp22 gene), FLuc/NLuc coincidence luminescence, 24 h; Potency, µM (series often up to 57.5 µM), for inactives: at the top dose activity change, negative = inhibition, hits mostly inhibitors; actives 2% (n = 43,000); AID 1508649; active = clear falling dose curves in both reporters; inconclusive = both reporters move, but less clearly or upward; inactive = either reporter flat; the % is the NLuc reporter signal
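Rat S16 Pmp22-F2sN cells, 500-1,000/well in phenol red-free DMEM + 10% FBS, compound-treated 24 h (37C, 5% CO2). Luminescence: FLuc read, Stop&Glo added, NLuc read.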
Active calls of the source: *; i = inactive; ? = inconclusive; . = no result given; [ ] = remark or other dose. The list is not random: actives were taken first. Their share in the collection is about 3.1%. Unless noted, calls come from the whole dose curve; as a rule, active = well fitted curve in the direction sought with a large enough effect; inconclusive = small, poorly fitted or top-dose-only effect, or another doubt; inactive = no such curve, though single readings can be large; an effect the other way counts as inactive or inconclusive. Unless noted, % is set by controls: 0 for no effect and ±100 for the full control effect; potency is the fitted concentration of half-maximal effect.

SMILES | S16 F2sN tox | p53null 32C kill | SKOV3 invasion | p53null 39C tox | mTORC1 inh | PMP22 txn prim
Nc1cc(-c2nc3ncccc3o2)ccc1Cl | . | -28% | . | 8% | . | .
CC[C@@H](C)[C@H](NC(=O)[C@H](CC1CCCCC1)NC(=O)c1ccno1)C(=O)N1CCC2(CCc3ccccc32)CC1 | . | . | -32% | . | . | .
Cc1ccc2oc(-c3ccc(NC(=O)CCC(=O)O)cc3)nc2c1 | 5% | 13µM* | i | ? | -14% | -3%
Cc1ccc(CCNC(=O)c2ccc3c(c2)nc2n3CCCCC2)cc1 | 24% | -19% | 4% | ? | -8% | 18%
O=C(Nc1noc2ccccc12)c1c(F)cccc1F | 2% | ? | -7% | 10µM* | -2% | -10%
Cc1ccc(-c2nc3nc(C)cc(N4CCN(c5cccc(C)c5)C(C)C4)n3n2)cc1 (configuration not stated) | 2% | 2% | 92% | 20µM* | 3% | 7%
Clc1ccc2ncc(-c3cccc(NC4CNC4)n3)n2c1 | . | . | 20% | . | . | .
Cn1cnc2c(F)c(Nc3ccc(Br)cc3F)c(C(=O)NOCCO)cc21 | . | . | 8% | . | . | .
Cc1nc2c(C(=O)NCCc3ccc(Cl)cc3)c[nH]n2c(=O)c1Cc1ccc(Cl)cc1 | 5% | ? | i | 20µM* | -16% | 3%
O=C(O)[C@@H](c1ccc(OCc2ccc3ccccc3n2)cc1)C1CCCC1 | . | . | -2% | . | . | .
CC(C)(O)c1cc2nc(-c3cnc(N)nc3)nc(N3CCOCC3)c2s1 | . | . | 1% | . | . | .
Cc1cccc2c1CC[C@H](CN1CCC(c3c(Cl)cccc3Cl)CC1)C[C@@H]2O | . | . | 8% | . | . | .
O=C(Nc1ccc2oc(-c3cc(Br)ccc3Cl)nc2c1)c1cc2ccccc2o1 | ? | 4%[9.22 µM] | ? | ? | 4.1µM* | ?
COC(=O)NCC(c1cccnc1)N1CCN(c2ccc(F)cc2)CC1 (configuration not stated) | 2% | ? | 3% | 25µM* | -7% | ?
COCCNC(=O)C1CCN(C(=O)c2cc3sccc3n2Cc2ccc(Cl)cc2)CC1 | ? | 11% | i | 9% | 1% | 10µM*
Cc1cccc2c1-c1sc(C(=O)NCCCN3CCN(c4ccccc4F)CC3)cc1CO2 | ? | -12% | ? | ? | -25% | ?
CCOc1ccc(Nc2nc(Nc3ccc(OCC)cc3)nc(N3CCOCC3)n2)cc1 | 4% | 2% | -8% | 0% | 2.3µM* | 5%
Oc1ccc2ccccc2c1SSc1c(O)ccc2ccccc12 | . | . | 26µM* | . | . | .
Cc1ccc(CNC(=O)CN2C(=O)CSc3ccc(S(=O)(=O)N4CCCC4)cc32)cc1 | 4% | -10% | 3% | 13µM* | -4% | -4%
FC(F)(F)c1cccc(Nc2c3c(nc4ccc(Cl)cc24)CCC3)c1 | ? | ? | -6% | ? | 5.8µM* | ?
Cc1ccnc(NC(c2cccc(O)c2)c2ccc3ccc(C)nc3c2O)c1 (configuration not stated) | -2% | -8% | -3% | -7% | ? | ?
O=C(NCc1ccccc1)[C@H](Cc1ccccc1)NC(=O)[C@@H]1O[C@@H]1C(=O)NCCc1ccc(O)cc1 | . | . | -5% | . | . | .
CCc1ccc2nc(N3CCC(C(=O)NCCC(C)C)CC3)sc2c1 | 1% | ? | -4% | 6.3µM* | 0% | ?
Cc1ccc(C)c(CN2C(=O)C(=O)c3ccccc32)c1 | ? | 1% | 1% | -8% | 2.9µM* | ?
O=C(Nc1ccc(C(=O)N2CCN(c3ccc(F)cc3)CC2)cc1)c1nsc2ccccc12 | ? | 0% | 14% | -14% | 17% | -32%
SMILES | S16 F2sN tox | p53null 32C kill | SKOV3 invasion | p53null 39C tox | mTORC1 inh | PMP22 txn prim
COc1cc(NC(=O)c2cc(-c3ccccc3O)no2)cc(OC)c1OC | ? | -7% | -37% | ? | 9% | ?
C[C@@H](Oc1cc(-c2cnn(C3CCNCC3)c2)cnc1N)c1c(Cl)ccc(F)c1Cl | . | . | -16% | . | . | .
CC(=O)N1CCCc2cc(S(=O)(=O)N3CCCC(C(=O)N4CCN(c5ccccc5F)CC4)C3)ccc21 (configuration not stated) | 10µM* | -2% | 2% | 12% | -15% | ?
Cc1cnc(Nc2cccc(CN3CCOCC3)c2)nc1Nc1cccc(S(=O)(=O)NC(C)(C)C)c1 | . | . | -28% | . | . | .
NC(=O)c1cccc2cn(-c3ccc([C@@H]4CCCNC4)cc3)nc12 | . | . | -9% | . | . | .
COC(=O)c1ccc(C2C=C(c3ccc(Cl)cc3)Nc3nc4ccccc4n32)cc1 (configuration not stated) | -24% | 10µM* | -18% | 10µM* | ? | ?
Cn1c(=O)c2c(nc(NCc3ccccc3)n2Cc2ccccc2Cl)n(C)c1=O | ? | 2% | i | -15% | 7% | -3%
Cn1nnnc1SCCNCc1ccccc1OCc1ccccc1F | -24% | ? | i | -15% | -18% | ?
C[C@H]1[C@@H](OC(=O)CCC(=O)O)O[C@@H]2O[C@@]3(C)CC[C@@H]4[C@H](C)CC[C@@H]1[C@@]24OO3 | . | . | -15% | . | . | .
CCNc1cc(NC2CCC(O)CC2)nc(Nc2ccc3c(ccn3Cc3ccccc3)c2)n1 (configuration not stated) | . | . | -7% | . | . | .
COc1ccccc1C(=O)Oc1c(Sc2ccccc2)c(C)nn1C(C)(C)C | -21% | ? | -5% | 13µM* | 3% | 14%
COc1cc2nc(SCC(=O)Nc3ccc(F)cc3)n3nc(CCn4c(C)nc5ccccc54)nc3c2cc1OC | 17% | 12% | i | 20µM* | -16% | -18%
Cc1ncc(CO)c2c1Oc1nc(-c3ccc(Cl)cc3)nc(SCC(=O)N3CCCCC3)c1C2 | ? | -1% | 2% | -23% | -2% | ?
OCCn1cc(-c2cnc3nnn(Cc4ccc5ncccc5c4)c3n2)cn1 | . | . | -22% | . | . | .
O=C(Nc1cccc(C(F)(F)F)c1)Nc1ccc2snnc2c1 | ? | 36% | i | ? | -21% | 9.5µM*
CCOC(=O)c1c(NC(=O)c2ccc(S(=O)(=O)N(C)C)cc2)sc2c1CCN(C)C2 | -7% | -1% | ? | -6% | ? | ?
CCS(=O)(=O)c1ncc(Cl)c(C(=O)N2CCN(c3ccc(OC)cc3)CC2)n1 | 7.9µM* | ? | ? | ? | 3.3µM* | 6.6µM*

Compound activity: PubChem, National Center for Advancing Translational Sciences (NCATS)
